KB-V1 cytotox: KB-V1 MDR subline cytotoxicity | Potency, µM (series often up to 46.1 µM), hits mostly cytotoxic | KB-V1 MDR cells viability, CellTiter-Glo, 72 h | 400,000 tested, 3.4% active | AID 1347076; also: % is scaled to controls: 0 for no effect and ±100 for the full control effect; nearly all actives have a fitted effect of over 60% in size
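Following 72 h at 37 degrees C with compound, KB-V1 cell viability was read by CellTiter-Glo luminescence, medium being phenol-red-free DMEM plus 10% FBS; concentration-response parameters came from normalized, curve-fitted qHTS data.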
HT1080 IDH1KD tx: kills HT-1080 cells with IDH1 knockdown; HT-1080 IDH1 knockdown viability, ATP luminescence, 48 h; Potency, µM (top dose mostly 46.1 µM), for the others: at the top dose activity, negative = toxicity, most hits filed as cytotoxic; 360,000 tested, 2% active;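 also: 0% = DMSO wells and -100% = cell-free medium wells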
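In this qHTS, HT-1080 cells depleted of IDH1 are exposed for 48 h at 37 °C to compound titrations. Toxicity is scored from CellTiter-Glo luminescence, with DMSO as full viability and medium alone as none.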
HT1080-NT tox: kills 2HG-producing HT-1080-NT fibrosarcoma cells. HT-1080-NT fibrosarcoma viability, CellTiter-Glo ATP luminescence, 48 h. Potency, µM (highest dose often 46.1 µM), for the others: at the highest dose activity, negative = less viability, most hits filed as cytotoxic. 360,000 tested, 1.6% active. AID 686970;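 also: NT is the 2HG producing partner of a matched IDH1 knockdown line; 0% = DMSO-treated cells and -100% = media-only wells without cells; nearly all actives have a fitted effect of over 55% in size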
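Read-out is CellTiter-Glo luminescence after 10 minutes at room temperature, following 48 hours' compound treatment of HT-1080-NT cells (750 cells/well, RPMI, 5% FBS, 37 degrees C).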
SW480 rereplic: inducers of DNA re-replication in SW480 colon cancer cells. SW480 DNA re-replication, Hoechst DNA content imaging, 48 h. Potency, µM (titrated, usually from 46.1 µM), inactives show at the highest dose re-replication activation, most hits filed as activators. 340,000 tested, 1.8% active; also: % of control where 0% means no effect; nearly all actives have a fitted effect of over 55% in size
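Compounds, transferred as 23 nL by pin tool, were incubated with cells for 48 hr; DNA content per nucleus was then quantified by Hoechst staining and fluorescence plate imaging.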
KB-3-1 cytotox: KB-3-1 parental cell cytotoxicity. KB-3-1 viability, CellTiter-Glo ATP luminescence, 72 h. Potency, µM (highest dose often 46.1 µM), most hits filed as cytotoxic. 400,000 tested, 1.4% active. AID 1347075; also: % is scaled to controls: 0 for no effect and ±100 for the full control effect; nearly all actives have a fitted effect of over 60% in size
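Parental KB-3-1 adenocarcinoma cells in phenol-red-free DMEM with 10% FBS were pin-treated with compounds at several concentrations, incubated 72 h at 37 °C, and viability read by CellTiter-Glo luminescence; concentration-effect curves were fitted after normalization.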
MCF10A rereplic: inducers of DNA re-replication in MCF 10A breast cells | MCF 10A DNA re-replication, Hoechst nuclear intensity, 48 h | Potency, µM (doses to about 46.1 µM), inactives show at the highest dose activity, positive = re-replication, most hits filed as activators | 350,000 tested, 2.9% active | AID 624296; also: % of control where 0% means no effect; nearly all actives have a fitted effect of over 50% in size
* marks the source's active call; other numbers are inactive results; i = inactive; ? = inconclusive; . = no result given; ! = repeats disagree; [ ] = dose if it differs, or a comment. Hits are enriched below; roughly 7.9% of the tested compounds scored in any of these assays. Calls follow the shape of the dose curve; as a rule, active = well fitted curve in the direction sought with a large enough effect; inconclusive = small, poorly fitted or top-dose-only effect, or another doubt; inactive = no such curve, though single readings can be large; an effect the other way counts as inactive or inconclusive. Potency is read from the fitted curve at half-maximal effect.

SMILES	KB-V1 cytotox	HT1080 IDH1KD tx	HT1080-NT tox	SW480 rereplic	KB-3-1 cytotox	MCF10A rereplic
CC(C(=O)Nc1ccccc1-c1ccccc1)N(C)Cc1nc2ccccc2c(=O)[nH]1 (stereo not given)	11.6µM*	23.1µM*	23.1µM*	?	?	?
COc1ccc2c(C(=O)NCc3ccc4c(c3)OCO4)c(-c3ccc(S(C)(=O)=O)cc3)sc2c1	i	7.3%	7.6%	3.66µM*	i	117.6%
CC1(c2ccc3ccccc3c2)NC(=O)N(CC(=O)N2CCC(C(N)=O)CC2)C1=O (stereo not given)	i	-2.8%	1.6%	-89.4%	i	-16.4%
CCOc1ccc(NCc2cccn2-c2nnc(N3CCC(C(=O)NCCCN4CC(C)CC(C)C4)CC3)s2)cc1 (stereo not given)	i	?	20.6µM*	?	i	-2.4%
Cc1ccc(OCC(=O)N(C)CC(=O)Nc2ccc(F)cc2)c([N+](=O)[O-])n1	i	2.2%	6.0%	3.0%	i	-4.1%
O=C(c1cccs1)c1no[n+]([O-])c1C(=O)c1cccs1	?	?	18.4µM*	13µM*	?	11.6µM*
CC(/C=C/c1ccccc1)=N/NC(=O)CNC(=O)c1ccc2c(c1)OCO2	i	-20.2%	-11.6%	-0.8%	i	?
Cc1cc(C(=O)CSc2nc3ccccc3o2)c(C)n1C1CC1	?	1.3%	9.3%	8.8%	i	23.1µM*
COc1ccc(NC(=O)COc2ccccc2Cc2ccccc2)cc1S(N)(=O)=O	10.3µM*	-24.8%	-8.6%	-7.0%	16.4µM*	5.6%
C=CCN(c1ccccc1OC)S(=O)(=O)c1cccc(C(=O)NCc2cccs2)c1	?	-5.5%	-7.7%	-1.5%	i	-1.0%
O=C(NC1CCCN(Cc2ccccc2F)C1)C1CCC1 (stereo not given)	i	14.5%	14.2%	1.2%	i	-0.5%
CCOC(=O)c1c(NC(=O)C(C)Sc2cccc[n+]2[O-])sc2c1CCN(Cc1ccccc1)C2 (stereo not given)	i	-1.4%	-5.6%	?	i	?
O=C(COC(=O)c1ccc(-c2nnc(-c3ccccc3)o2)cc1)c1ccccc1	?	10.1%	5.2%	16.4µM*	i	?
CCOC(=O)CN1C(=O)N[C@@H](c2ccc(Br)cc2)C(C(=O)OC)=C1C	i	-4.4%	-3.1%	-18.9%	i	1.6%
CC(C)C(C(=O)NCC1CCCO1)N(Cc1cccs1)C(=O)CNS(=O)(=O)c1ccccc1 (stereo not given)	i	7.6%	-0.9%	1.8%	i	-4.0%
Cc1ccc(C(C)C)c(OCC(O)CNC2CCCC2)c1 (stereo not given)	i	-11.0%	-12.0%	10.0%	i	-5.9%
O=c1[nH]nnc2sc3c(c12)CCCC3	?	0.5%	1.3%	-4.1%	i	1.2%
Cc1ccc(-c2noc(CN(C(=O)Cc3ccccc3)C(C)C)n2)cc1	23.1µM*	-30.0%	-16.2%	2.6%	i	0.2%
COc1ccc(OC)c(NC(=O)COC(=O)c2c3c(nc4ccccc24)CCCC3)c1	25.9µM*	?	?	1.2%	25.9µM*	?
COc1ccc(-c2cc(C(=O)N3CC4(C)CC3CC(C)(C)C4)no2)cc1 (stereo not given)	i	-0.4%	7.5%	-8.5%	?	14.8%
Cc1ccc(S(=O)(=O)N2CCCC(C(=O)NC3CCCC3)C2)cc1Cl (stereo not given)	13µM*	-3.4%	-9.4%	-5.9%	?	1.4%
C#CC[N+]1(CC#Cc2ccccc2)CCCCC1	i	0.9%	4.1%	-33.2%	i	-31.0%
CCCCCCCCCNC(=O)[C@H](NC(=O)COc1ccccc1)[C@@H]1NC(C(=O)OC)C(C)(C)S1 (stereo not given in full)	i	-7.6%	-4.7%	-34.9%	i	6.51µM*
CCOC(=O)Cc1csc(SCC(=O)/C(C#N)=C(\C)N)n1	i	2.4%	4.7%	-4.2%	i	14.0%
O=C(Nc1nc2c(s1)CCCCCC2)Nc1ccc(F)cc1F	i	.	.	.	i	.
SMILES	KB-V1 cytotox	HT1080 IDH1KD tx	HT1080-NT tox	SW480 rereplic	KB-3-1 cytotox	MCF10A rereplic
CCN(NC(=O)C(O)(c1ccc(F)cc1)c1ccc(F)cc1)C(=O)c1ccccc1	i	-0.1%	5.2%	35.0%	i	-2.9%
Cc1ccc(C(=O)N/N=C\c2ccc(-c3ccc(Cl)c(Cl)c3)o2)cn1	i	18.4µM*	16.4µM*	?	i	?
COc1ccccc1NC(=O)CSc1nnc(Cc2cccs2)n1C	i	4.0%	0.1%	-3.2%	i	-1.9%
CCOc1cc(-c2c(C#N)c(N)nc3c2CCc2ccccc2-3)ccc1O	23.1µM*	?	-27.8%	?	?	?
CCCCNc1c(-c2ccc(SC3CCCCC3)cc2)nc2cnccn12	37.2µM*!	?	?	?	i	?
CC1=Nc2cc(C(=O)NCc3ccccc3Cl)ccc2Sc2c(C)ccc(C)c21	1.46µM*	.	.	.	1.03µM*	.
NC(=S)N/N=C/c1ccc(-c2ccccc2)o1	?	6.0%	-3.8%	21.5%	i	0.731µM*
COC(=O)CCN(C(=O)c1cc(OC)c(OC)c(OC)c1)c1ccccn1	i	0.0%	-1.1%	-10.6%	i	2.7%
O=S(=O)(NC1CCCCC1N1CCCCC1)c1ccccc1 (stereo not given)	i	14.2%	6.6%	-10.7%	i	4.6%
Cc1ccc(C)c(S(=O)(=O)C(C#N)c2nc3ccccc3nc2N2CCOCC2)c1 (stereo not given)	11.6µM*	-9.9%	-11.2%	3.6%	?	?
C=CCN(c1ccccc1)S(=O)(=O)c1cccc(C(=O)N2CC(C)CC(C)C2)c1 (stereo not given)	7.31µM*	?	-24.0%	?	?	10.3µM*
N#CC(c1ccc(Cl)cc1)c1ccc2c(C(F)(F)F)cc(C(F)(F)F)nc2n1 (stereo not given)	?	14.6µM*	10.3µM*	?	?	?
CCCN1C(=O)/C(=C2\SC(N3CCCCC3)=NC2=O)c2ccccc21	?	-29.1%	-16.6%	1.8%	i	20.9%
Cc1ccc(C(=O)CSc2nnc(COc3cccc4cccnc34)o2)cc1	i	?	?	-7.2%	i	-0.8%
Cc1cc(C)n(-c2ccn(Cc3ccc(Cl)cc3Cl)c(=O)n2)n1	7.31µM*	-22.2%	-14.6%	-4.1%	i	2.1%
CCOc1ncccc1C(=O)OCC(=O)NCc1ccccc1	i	-4.4%	-0.1%	-28.8%	i	-29.1%
CS/C(N)=N/N=C/c1cc(Br)cc(Br)c1O	?	-6.3%	0.0%	?	i	?
Cc1ccc(-n2c3nc(=O)n(C)c(=O)c-3cc3ccccc32)cc1	i	13.7%	10.6%	?	i	9.2%
Cc1ccc(-n2cc(-c3ccccc3)c3c(=O)[nH]cnc32)cc1	i	1.5%	-3.7%	-6.9%	i	23.1µM*

High-throughput results from PubChem BioAssay.
